Test results as given in PubChem BioAssay AID504408 (Broad Institute, 2011).
In all, about 300,000 compounds went through this assay and about 5,200 (1.7%) were called active.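 Rule for the calls: active = mean replicate activation of at least 50% with a set share of replicates each reaching 50%; inconclusive = only one of those two conditions met; inactive = mean below 50% and too few replicates reaching it.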 Only a selection was taken, and actives are over-represented in it overall.

experiment: HSF-1 activators, primary screen, NIH3T3-HGL cells, MG132 stress, luminescence, single point (AID 504408); conditions: NIH3T3-HGL HSF-1 luciferase reporter, MG132, 8 h; at 9 µM; active compounds read high; 100% = twice DMSO control signal;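 note: 0% = median of the neutral control wells and 100% = twice that signal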

SMILES | activation
CC(=O)Nc1ccc(-c2csc(NC(=O)Nc3ccccc3)n2)cc1 | -8.14% (inactive)
O=C(CNC(=O)c1cccnc1)N/N=C/c1cccnc1 | -3.13% (inactive)
COc1ccc(C(=O)NC(=S)N2CCCCC2c2cccnc2)cc1OC (stereo not given) | 60.1% (active)
Cc1ccccc1NC(=O)C1CCCN(C(=O)NCc2ccccc2)C1 (stereo not given) | 66.9% (active)
CC[C@@]12C(=O)N(c3ccccc3)C(=O)N1[C@H](c1ccc(Br)cc1)[C@@H]1C(=O)N(C(C)(C)C)C(=O)[C@@H]12 | -15% (inactive)
COc1ccc(CNC(=O)C2CCCC2)cc1 | -6.99% (inactive)
Cc1cc2nc3n(c2cc1C)CC1CC(C(=O)NCCC(C)C)N(C)C31 (stereo not given) | 11.4% (inactive)
CCCNC(=O)CCn1cc(-c2ccc(OC)cc2)nc1CCN | -10.4% (inactive)
CCCCCCCNC(=O)C1(CC2CC(c3cccc(Br)c3)=NO2)CCN(C(=O)c2cc(OCC)c(OCC)c(OCC)c2)CC1 (stereo not given) | 4.29% (inactive)
CCCn1c(SCC(N)=O)nnc1C(C)C | 1.36% (inactive)
NC(=O)c1ccccc1N=Cc1ccc2ccccc2c1 | 75.3% (active)
CC(=O)Nc1ccc(C(=O)Nc2cccc(S(=O)(=O)NC3=NCCC3)c2)cc1 | -9.72% (inactive)
N#Cc1cccc(NC(=O)COC(=O)c2ccccc2C(=O)c2ccc(Cl)c([N+](=O)[O-])c2)c1 | 241% (active)
C=CCNC(=O)C1CC2c3ccccc3C1c1ccccc12 (stereo not given) | 0.377% (inactive)
Cc1cc(C)c(S(=O)(=O)n2cc(C(C)C(N)C(=O)O)c3ccccc32)c(C)c1 (stereo not given) | 0.109% (inactive)
CC1(C)O[C@H]2CC(=O)OCC23[C@H]2CC[C@@]4(C)[C@H](c5ccoc5)OC(=O)[C@H]5O[C@]54[C@]2(C)C(=O)C[C@@H]13 (stereo not given in full) | 0.574% (inactive)
COc1cc(/C=N\Nc2ccc([N+](=O)[O-])cn2)ccc1OCC(=O)O | 0.194% (inactive)
CCc1ccc(C2C(C#N)=C(N)Oc3n[nH]c(CC(=O)OC)c32)cc1 (stereo not given) | 3.08% (inactive)
CCOc1ccc(/C=C/C(=O)OCC(=O)c2ccccc2OC)cc1OC | 1.42% (inactive)
CCN(CC)CCn1c2c(c(SCC(=O)Nc3nc4ccccc4s3)nc1=O)CCCC2 | -7.63% (inactive)

SMILES | activation
O=C(Cc1nc2ccccc2[nH]c1=O)c1ccc(Cl)cc1 | 74.3% (active)
Cc1cccc(NC(=O)CSc2nc3[nH]ncc3c(=O)[nH]2)c1 | 7.39% (inactive)
O=C(NCCCn1ccnc1)c1cc(-c2ccccc2)on1 | 52.5% (active)
CCN(CC(=O)Nc1c(F)cccc1F)C(=O)CN1c2cccc3cccc(c23)S1(=O)=O | -9.4% (inactive)
COc1ccc(NC(=O)CN(C)C(=O)CC2CCCCC2)cc1 | 0.174% (inactive)
Cc1ccc(O)c(CNc2nc3ccccc3[nH]2)c1 | 83.1% (active)
CCOC(=O)N1CCN(C(=O)CSc2nc(=O)n3cccc(C)c3n2)CC1 | -0.428% (inactive)
CC(=O)Nc1ccc(C(=O)NNC(=O)CCCCC(=O)NNC(=O)c2ccc(NC(C)=O)cc2)cc1 | 0.0985% (inactive)
CC1CN(C(=O)c2cc(COc3c(F)cccc3F)on2)CCN1C (stereo not given) | 52.1% (active)
O=C(CSc1nc(=O)n2ccccc2n1)Nc1ccc2c(c1)OCCO2 | -13.2% (inactive)
Cc1ccc(-c2nn(-c3ccc(F)cc3)cc2C(=O)NCC(c2cccs2)N2CCOCC2)cc1 (stereo not given) | -1.83% (inactive)
COc1cccc(C(=O)Nc2ccc(N3CCN(C(=O)c4ccco4)CC3)cc2)c1 | -17.6% (inactive)
O=C(Cc1ccc(-c2ccccc2)cc1)NC(c1ccccc1)c1ccccc1 | 0.938% (inactive)
COC(=O)C(C)Oc1ccc2c(c1)O/C(=C\c1cccc(Br)c1)C2=O (stereo not given) | -3.63% (inactive)
N#CCCN(C(=O)COC(=O)C1CCN(c2ccc(C(F)(F)F)cn2)CC1)c1ccc(F)cc1 | 9.78% (inactive)
Clc1cccc(-c2nc3nc4ccccc4nc3n2Cc2ccco2)c1 | 79.2% (active)
COc1ccc(CCNc2nc(-c3cccc(NC(C)=O)c3)cs2)cc1OC | -4.33% (inactive)
c1ccc(-n2ncc3c(N4CCCC4)ncnc32)cc1 | 41.2% (inactive)
O=C(Nc1ncccc1O)c1ccc(C(=O)c2ccccc2)cc1 | -2.58% (inactive)
COC(=O)c1cc(NC(=O)Cc2ccccc2[N+](=O)[O-])ccc1Cl | -11.7% (inactive)

SMILES | activation
Cc1cc(NC(=O)CCS(=O)(=O)c2ccc(F)cc2)no1 | -7.32% (inactive)
O=C(CCN1C(=O)c2ccccc2C1=O)C1=NN[C@@H]2C(=O)N(c3ccc(F)cc3)C(=O)[C@H]12 | 67.2% (active)
CCN(C(=O)COC(=O)C1CCN(S(=O)(=O)c2ccc(C)c(C)c2)CC1)C1CCS(=O)(=O)C1 (stereo not given) | 1.03% (inactive)
COc1cc(/C=N\Nc2nc(-c3cccs3)c(NC(C)=O)s2)ccc1O | -1.06% (inactive)
COC(=O)c1c(C)oc2ccc(N(C(=O)Oc3ccccc3)S(=O)(=O)c3ccccc3)cc12 | 74.4% (active)
CCc1cc(C(N)=O)c(NC(=O)c2ccc(OC)cc2)s1 | 15.1% (inactive)
CC(Oc1cccc(Cl)c1)C(=O)Nc1ccc(S(=O)(=O)Nc2ncccn2)cc1 (stereo not given) | -4.25% (inactive)
O=C(c1ccc(Cl)s1)N(Cc1nnc(-c2ccccc2Cl)o1)C1CC1 | 19.5% (inactive)
CCCCn1c(N)c(N(CCC(C)C)C(=O)CC2OC(=O)c3ccccc32)c(=O)[nH]c1=O (stereo not given) | -3.07% (inactive)
COc1ccccc1C(=O)Nc1ccc(NC(=O)c2ccco2)c(C)c1 | -0.874% (inactive)
COc1cc(OC)nc(S(C)(=O)=O)n1 | -10.3% (inactive)
CN(C)CCCNC(=O)/C=C/c1ccc(OCc2c(F)cccc2Cl)cc1 | -16.4% (inactive)
O=C(CSc1nnc2scc(-c3ccc(F)cc3)n12)NCc1ccco1 | -1.83% (inactive)
N#CC1(NC(=O)COC(=O)CSc2ccc(F)cc2)CCCCC1 | 0.517% (inactive)
COC(=O)CNC(c1ccccc1Cl)c1cc(Br)ccc1NC(=O)CCN1CCOCC1 (stereo not given) | 57.8% (active)
CCOc1cc(N2CCOCC2)c(OCC)cc1NC(=O)COc1cccc2cccnc12 | -23% (inactive)
O=C(c1ccncc1)N1CCN(c2ccc3ccccc3n2)CC1 | -4.23% (inactive)
N#Cc1cccc(OC(=O)c2ccc3c(=O)n4c(nc3c2)CCC4)c1 | -0.984% (inactive)
O=C(CCNC(=O)c1ccc(Br)cc1)Nc1cccc(S(=O)(=O)N2CCCCC2)c1 | 23.3% (inactive)
Cc1ccc(C(=O)/C=C/Nc2ccc(S(=O)(=O)Nc3onc(C)c3C)cc2)cc1 | 2.18% (inactive)
